Among the data in PubChem BioAssay (Tox21) are Potency values, retold here.

“And” between values parts separate entries of the source, which are not always exact repeats. Equal values may be shown once. Results filed as inconclusive are left out. Some structures have more than one record in an assay (separate samples or runs), and their calls can disagree. The source made the active and inactive calls. Unless noted, the call rests on the fitted dose curve.

A short description of test [1]: Nuclear factor erythroid 2-related factor 2/antioxidant responsive element (Nrf2/ARE) small molecule agonists: qHTS cell viability counter screen in human keratinocytes (AID 1919968; active means well fitted curve in the direction sought with a large enough effect in the repeat runs; an effect the other way counts as inactive or inconclusive; further: nearly all actives have a fitted effect of over 55% in size; further: potency means the concentration at half of the fitted maximal effect). The gist of the method: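 Seed 1,500 KeratinoSens cells per well, then incubate 5 h at 37 C/5% CO2. Add compounds in DMSO and incubate 23 h. Add CellTiter-Fluor, wait 1 h and read fluorescence.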

Test [2] concerns the target Gonadotropin-releasing hormone receptor (Homo sapiens) (UniProt P30968). The experiment in a line: Human gonadotropin-releasing hormone receptor (GnRHR) small molecule agonists, calcium flux assay in GnRHR-HEK293 cells (AID 1920063). Further: nearly all actives have a fitted effect of over 35% in size. Further: potency means the concentration at half of the fitted maximal effect. The gist of the method:
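Cells: HEK293 stably expressing human GnRHR. Steps: overnight (18 h) culture, 1 h calcium dye loading at 37 C, compound addition, kinetic fluorescence read at 480/540 nm. Each compound tested at 15 concentrations in triplicate.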

In test [3] the target is KiSS-1 receptor (Homo sapiens) (UniProt Q969F8). In words: Human kisspeptin (KISS1R) small molecule agonists, calcium flux assay in KISS1R-HEK293 cells (AID 1920064; active means well fitted curve in the direction sought with a large enough effect in the repeat runs; an effect the other way counts as inactive or inconclusive). In outline: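 Cells plated and incubated 18 h; dye added, 1 h at 37 C; compounds in DMSO pinned in; signal read at 480/540 nm every second for 3 min. Each compound tested at 15 concentrations in triplicate.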

Test [4] can be described thus: G protein-coupled receptor (GPCR) small molecule agonists, calcium flux assay: HEK293 wild type cell line counter screen (AID 1920065). The gist of the method:
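Counter-screen of the Tox21 10K library for non-specific calcium release: dye-loaded cells received compounds in DMSO and were monitored by kinetic fluorescence (480/540 nm, 3 min). Fifteen concentrations, run in triplicate.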

The nature of test [5]: p53 small molecule agonists, cell-based qHTS assay with human liver microsomes (AID 1963577).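 Further: p53 response element beta-lactamase reporter cells with liver microsomes plus NADPH.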 The gist of the method:
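16 h, 37 C exposure of p53RE-bla cells to compounds with human liver microsomes and NADPH (0.5 mg/mL final each); detection via LiveBLAzer mixture, 2 h dark at room temperature.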

The nature of test [6]: p53 small molecule agonists, cell-based qHTS assay with rat liver microsomes (AID 1963578). The gist of the method:
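With rat liver microsomes and NADPH present (0.5 mg/mL final each), p53RE-bla cells are treated with compound for 16 h at 37 C. LiveBLAzer detection mixture is then applied for 2 h at room temperature in the dark.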

Test [7] is described as follows: p53 small molecule agonists, cell-based qHTS assay with human liver microsomes: qHTS cell viability counter screen (AID 1963579). Further: nearly all actives have a fitted effect of over 45% in size. In outline:
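In this multiplexed counter screen, the reporter plates were subsequently treated with CellTiter-Glo so that cell viability, reflected by luminescence, could be recorded for p53RE-bla cells dosed 16 h with compounds under microsomal activation (HLM and NADPH).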

Test [8] in a line: p53 small molecule agonists, cell-based qHTS assay with rat liver microsomes: qHTS cell viability counter screen (AID 1963580). Further: nearly all actives have a fitted effect of over 45% in size. The gist of the method:
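In HCT-116 cells carrying a p53 response element-bla reporter, compounds were metabolically activated in situ by rat liver microsomes with NADPH over 16 h. Cell ATP content then served as the cytotoxicity measure.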

Test [9] can be described thus: p53 small molecule agonists, cell-based qHTS assay: qHTS cell viability counter screen (AID 1963581). Further: nearly all actives have a fitted effect of over 45% in size. In outline:
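Cells: HCT-116 with p53 response element-driven beta-lactamase. Treatment: 16 h, 37 C, compounds in DMSO. Read: CellTiter-Glo luminescence after 30 min RT.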

A short description of test [10]: p53 small molecule agonists, cell-based qHTS assay (AID 1963582; active means well fitted activation curve with a large enough effect in the signal ratio in the repeat runs, not every such curve was filed as active; the % refers to the signal ratio). The gist of the method:
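Quantitative HTS in p53RE-bla cells: after a 5 h settling period, compounds delivered in DMSO were left on cells for 16 h at 37 C, and reporter induction was measured as fluorescence following 2 h substrate loading.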

Test [11] concerns the target 5-hydroxytryptamine receptor 2A (Homo sapiens) (UniProt P28223). In words: 5-hydroxytryptamine receptor 2A (HTR2A) small molecule antagonists, cell-based qHTS assay (AID 1963586). Further: nearly all actives have a fitted effect of over 45% in size. In outline: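 Antagonist-mode intracellular calcium assay: DOI (4 nM) added after 5 min compound pre-incubation at room temperature to dye-loaded HTR2A-CHO cells. Fluorescence followed for 3 min, sampled every second.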

For test [12] the target is unchanged. The experiment in a line: 5-hydroxytryptamine receptor 2A (HTR2A) small molecule agonists, cell-based qHTS assay (AID 1963587). Further: nearly all actives have a fitted effect of over 30% in size. Further: potency means the concentration at half of the fitted maximal effect. The gist of the method: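 HTR2A-CHO cells, plated 18 h at 37 C/5% CO2, dye-loaded 1 h at 37 C; compounds in DMSO added by pin tool (agonist mode). Intracellular calcium flux read as kinetic fluorescence on FDSS over 2 min at 1 s intervals.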

Test [13] concerns the target Muscarinic acetylcholine receptor M1 (Homo sapiens) (UniProt P11229). The experiment in a line: Cholinergic receptor muscarinic 1 (CHRM1) small molecule antagonists, cell-based qHTS assay (AID 1963588). Further: nearly all actives have a fitted effect of over 40% in size. In outline:
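CHRM1-CHO calcium-flux assay, antagonist mode. Cells were seeded 18 h, dye-loaded 1 h at 37 C and given compound for 5 min at RT, then acetylcholine was added at 50nM. FDSS fluorescence was read 3 min; 15 concentrations, three runs.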

Test [14] has the same target. In words: Cholinergic receptor muscarinic 1 (CHRM1) small molecule agonists, cell-based qHTS assay (AID 1963589). Further: nearly all actives have a fitted effect of over 35% in size. Further: potency means the concentration at half of the fitted maximal effect. In outline: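 Agonist-mode qHTS in CHO cells stably carrying human muscarinic M1. Intracellular calcium is tracked by fluorescence every second after compound transfer; each compound runs at 15 concentrations in three independent runs.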
A short description of test [15]: cAMP Responsive Elements (CRE) small molecule agonists, cell-based qHTS assay (AID 1963590). In outline:
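Agonist mode qHTS in CRE-bla HEK 293T cells: compounds dosed from DMSO for 3 h at 37 C/5% CO2, followed by LiveBLAzer B/G FRET substrate for 2 h at room temperature.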

Test [16] can be described thus: cAMP Responsive Elements (CRE) small molecule antagonists, cell-based qHTS assay (AID 1963591; active means well fitted inhibition curve with a large enough effect in the signal ratio in the repeat runs, not every such curve was filed as active; the % refers to the signal ratio). The gist of the method:
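Antagonist mode: test compounds are co-incubated with the adenylyl cyclase activator NKH477 (0.25 uM final) on CRE-bla HEK293T cells for 3 h at 37 °C, followed by LiveBLAzer substrate loading.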

Test [17] deals with Beta-2 adrenergic receptor (Homo sapiens) (UniProt P07550). The experiment in a line: Adrenergic beta2 receptor (ADRB2) small molecule antagonists, cell-based qHTS assay (AID 1963592). Further: series mostly up to about 92 µM; nearly all actives have a fitted effect of over 50% in size. The gist of the method:
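Cells (CHO, stable ADRB2 overexpression) incubated 18-20hr at 37C; compounds added from DMSO; agonist mix (1nM isoproterenol, 100uM IBMX, 25uM Ro-20-1724) added; 0.5hr RT; d2-cAMP and anti-cAMP-cryptate added; 1hr RT; 665/615 nm read.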

The target of test [18] is D(2) dopamine receptor (Homo sapiens) (UniProt P14416). The experiment in a line: Dopamine D2 receptor (DRD2) small molecule agonists, cell-based qHTS assay (AID 1963594). Further: nearly all actives have a fitted effect of over 35% in size. In outline: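 HEK293 cells stably expressing DRD2 were cultured 24 h at 37 C, then given Ro20-1724 (0.1 mM final) and compounds for 10 min at room temperature. NKH477 (200nM) was then added for 30 min. cAMP was read by HTRF.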

Test [19] has the same target. The experiment in a line: Dopamine D2 receptor (DRD2) small molecule antagonists, cell-based qHTS assay (AID 1963595; active means well fitted inhibition curve with a large enough effect in the signal ratio in the repeat runs, with a control signal flat; the % refers to the signal ratio). In outline:
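HEK293 cells stably expressing DRD2 were preincubated with 0.1 mM Ro20-1724, then with compound for 10 min at room temperature. Cells were stimulated with 200 nM NKH477 plus 12 nM quinpirole for 30 min, and cAMP was read by HTRF.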

Test [20] deals with Beta-2 adrenergic receptor (Homo sapiens) (UniProt P07550). In words: Adrenergic beta2 receptor (ADRB2) small molecule agonists, cell-based qHTS assay (AID 1963593).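 Further: CHO cells stably overexpressing human ADRB2.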 In outline:
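CHO cells stably over-expressing ADRB2 were plated overnight at 37C, then dosed with compounds plus a stimulation mix containing 100uM IBMX and 25uM Ro-20-1724 for 0.5hr at room temperature. cAMP was measured by HTRF competition, 1hr.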

KiSS-1 receptor (Homo sapiens), sequence (Q969F8 whole entry, looked up): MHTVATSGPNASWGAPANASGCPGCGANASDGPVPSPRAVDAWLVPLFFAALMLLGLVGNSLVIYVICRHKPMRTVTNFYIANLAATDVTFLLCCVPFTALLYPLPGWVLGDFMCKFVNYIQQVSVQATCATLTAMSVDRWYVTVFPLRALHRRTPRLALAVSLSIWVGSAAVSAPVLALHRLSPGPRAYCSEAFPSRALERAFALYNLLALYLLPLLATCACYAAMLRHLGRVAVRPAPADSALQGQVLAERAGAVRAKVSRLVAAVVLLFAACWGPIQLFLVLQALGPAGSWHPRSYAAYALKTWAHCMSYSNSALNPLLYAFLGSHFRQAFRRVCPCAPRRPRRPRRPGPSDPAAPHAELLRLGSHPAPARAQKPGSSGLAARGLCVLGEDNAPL
Gonadotropin-releasing hormone receptor (Homo sapiens), sequence (P30968 whole entry, looked up): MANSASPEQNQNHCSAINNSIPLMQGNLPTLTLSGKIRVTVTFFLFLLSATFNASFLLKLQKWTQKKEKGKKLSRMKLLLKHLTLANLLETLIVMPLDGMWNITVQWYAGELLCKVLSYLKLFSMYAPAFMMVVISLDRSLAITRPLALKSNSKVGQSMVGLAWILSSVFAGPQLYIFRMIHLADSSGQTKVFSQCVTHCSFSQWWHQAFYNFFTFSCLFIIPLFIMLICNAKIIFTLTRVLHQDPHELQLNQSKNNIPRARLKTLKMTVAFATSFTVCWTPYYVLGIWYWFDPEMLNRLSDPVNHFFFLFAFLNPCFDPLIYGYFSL
Muscarinic acetylcholine receptor M1 (Homo sapiens), sequence (P11229 whole entry, looked up): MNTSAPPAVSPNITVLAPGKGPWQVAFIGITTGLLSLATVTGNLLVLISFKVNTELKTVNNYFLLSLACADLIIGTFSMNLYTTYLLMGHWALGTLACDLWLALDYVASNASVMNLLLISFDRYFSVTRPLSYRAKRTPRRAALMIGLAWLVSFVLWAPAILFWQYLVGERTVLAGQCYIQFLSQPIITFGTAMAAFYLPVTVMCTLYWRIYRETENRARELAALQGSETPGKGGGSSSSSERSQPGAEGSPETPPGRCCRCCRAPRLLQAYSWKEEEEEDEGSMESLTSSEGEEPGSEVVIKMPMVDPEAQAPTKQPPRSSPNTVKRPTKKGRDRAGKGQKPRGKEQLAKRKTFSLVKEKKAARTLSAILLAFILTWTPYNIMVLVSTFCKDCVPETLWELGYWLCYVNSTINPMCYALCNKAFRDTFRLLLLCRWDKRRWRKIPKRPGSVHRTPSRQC
Beta-2 adrenergic receptor (Homo sapiens), sequence (P07550 whole entry, looked up): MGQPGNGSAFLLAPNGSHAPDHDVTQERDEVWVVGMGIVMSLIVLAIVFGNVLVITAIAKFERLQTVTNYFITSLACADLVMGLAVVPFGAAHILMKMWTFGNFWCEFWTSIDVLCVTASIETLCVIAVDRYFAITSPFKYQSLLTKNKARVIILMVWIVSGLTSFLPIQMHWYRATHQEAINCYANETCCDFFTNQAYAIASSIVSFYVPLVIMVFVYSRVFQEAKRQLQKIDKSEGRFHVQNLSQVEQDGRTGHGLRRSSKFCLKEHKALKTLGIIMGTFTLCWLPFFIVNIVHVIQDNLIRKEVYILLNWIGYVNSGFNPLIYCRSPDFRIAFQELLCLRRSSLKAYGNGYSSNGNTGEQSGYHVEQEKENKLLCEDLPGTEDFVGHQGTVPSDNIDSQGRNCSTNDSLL
D(2) dopamine receptor (Homo sapiens), sequence (P14416 whole entry, looked up): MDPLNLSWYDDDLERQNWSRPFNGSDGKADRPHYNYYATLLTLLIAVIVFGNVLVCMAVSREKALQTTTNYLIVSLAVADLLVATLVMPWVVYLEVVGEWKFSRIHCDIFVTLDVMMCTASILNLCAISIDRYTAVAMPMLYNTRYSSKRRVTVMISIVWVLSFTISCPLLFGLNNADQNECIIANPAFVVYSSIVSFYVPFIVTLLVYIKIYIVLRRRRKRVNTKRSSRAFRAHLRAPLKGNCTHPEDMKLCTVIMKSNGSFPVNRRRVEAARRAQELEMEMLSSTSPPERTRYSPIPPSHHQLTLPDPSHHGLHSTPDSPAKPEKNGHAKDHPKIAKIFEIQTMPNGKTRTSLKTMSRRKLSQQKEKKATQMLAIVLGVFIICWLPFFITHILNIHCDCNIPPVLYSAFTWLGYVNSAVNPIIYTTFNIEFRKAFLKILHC
5-hydroxytryptamine receptor 2A (Homo sapiens), sequence (P28223 whole entry, looked up): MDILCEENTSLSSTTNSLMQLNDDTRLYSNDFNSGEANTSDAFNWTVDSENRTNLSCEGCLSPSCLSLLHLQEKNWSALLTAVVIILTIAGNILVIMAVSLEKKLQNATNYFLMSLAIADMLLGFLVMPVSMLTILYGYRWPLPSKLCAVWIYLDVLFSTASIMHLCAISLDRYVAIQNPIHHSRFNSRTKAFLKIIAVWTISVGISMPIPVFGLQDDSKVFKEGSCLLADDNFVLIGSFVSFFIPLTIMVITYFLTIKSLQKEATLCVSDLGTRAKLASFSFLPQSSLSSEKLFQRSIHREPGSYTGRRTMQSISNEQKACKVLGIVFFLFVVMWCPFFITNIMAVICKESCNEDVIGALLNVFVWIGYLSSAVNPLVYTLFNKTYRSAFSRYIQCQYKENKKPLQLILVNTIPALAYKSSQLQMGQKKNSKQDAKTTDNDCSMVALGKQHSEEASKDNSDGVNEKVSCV

Turning to `c1c[nH]cn1`, the Potency result in [1], in test [2], in test [3], in test [4], in test [5] and in test [6] was “inactive” each time. The Potency result in test [7], in test [8], in [9], in test [10], in test [11] and in [12] was “inactive” in each case. Besides, the Potency entry in test [13], in test [14], in test [15], in test [16], in test [17] and in [18] was “inactive” in each case. Also, the Potency entry in [19] is “inactive”.

Turning to `NC(=O)NNc1ccccc1`, the Potency entry in test [1], in test [2], in [3], in [4], in test [5] and in test [6] was “inactive” throughout. For the same molecule, the Potency entry in [7], in test [8], in test [9], in [10], in test [11] and in test [12] was “inactive” each time. Moreover, the Potency entry in test [13], in test [14], in [15], in [16], in [17] and in test [20] was “inactive” each time. Moreover, the Potency entry in test [18] and in [19] was “inactive” throughout.

For `CCC(C)(C)C1CCC(=O)CC1`, the Potency entry in test [1], in test [2], in test [3], in test [4], in test [5] and in [6] was “inactive” each time. Further, the Potency entry in test [7], in test [8], in test [9], in test [10], in [11] and in [12] was “inactive” each time. For the same molecule, the Potency entry in test [13], in test [14], in [15], in test [16], in test [17] and in [20] was “inactive” throughout. In addition, the Potency entry in test [18] and in [19] was “inactive” throughout.

On to `O=Cc1cccc([N+](=O)[O-])c1`, for which the Potency result in test [1], in test [2], in test [3], in test [4], in test [5] and in test [6] was “inactive” each time. The Potency entry in test [7], in test [8], in [9], in [10], in test [11] and in test [12] was “inactive” each time. The Potency result in [13], in test [14], in test [15], in [16], in [17] and in test [20] was “inactive” throughout. The Potency result in test [18] and in test [19] was “inactive” throughout.

Take `COc1cccc2c1C(=O)c1c(O)c3c(c(O)c1C2=O)C[C@@](O)(C(C)=O)C[C@@H]3O[C@H]1C[C@H](N)[C@H](O)[C@H](C)O1`: the Potency was 6.15 µM (active) and 2.37 µM (active) in test [1]; 34.9 µM (active) in test [2]. Also, the Potency result in test [3] and in test [4] was “inactive” throughout.

Consider `O=C(Cl)c1ccccc1[N+](=O)[O-]`, for which the Potency entry in test [1], in test [2], in test [3], in [4], in [5] and in [6] was “inactive” each time. The Potency result in test [7], in [8], in [9], in [10], in test [11] and in [12] was “inactive” in each case. The Potency entry in test [13], in test [14], in test [15], in test [16], in [17] and in test [18] was “inactive” each time. Also, in test [19], the Potency entry was “inactive”.

`CNC1(C)C2CCC(C2)C1(C)C` (centres undefined): the Potency result in test [1], in test [2], in test [3], in test [4], in test [5] and in test [6] was “inactive” throughout. Also, the Potency entry in test [7], in test [8], in test [9], in test [10], in test [11] and in test [12] was “inactive” each time. In addition, the Potency result in test [13], in [14], in [15], in test [16], in [17] and in [20] was “inactive” in each case. Further, the Potency entry in [19] is “inactive”.

As for `CCOc1ccc2c(c1)C(C)=CC(C)(C)N2`, the Potency entry in test [1], in test [4], in test [5], in test [7], in test [8] and in test [9] was “inactive” throughout. Besides, the Potency entry in test [10], in [11], in test [13], in [15] and in [18] was “inactive” each time. Moreover, the Potency was 54.7 µM (active) and inactive in [12]; 54.7 µM (active) and inactive in [14].
